Assay results taken from PubChem BioAssay (NCI).
Values joined by “and” are separate entries in the source; they are usually repeats but may differ in a detail not shown here. Equal entries are not always repeated. Compounds without any hit were thinned out: in the full panel of roughly 83,000, 20% have a hit.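 Method: cells in 96-well plates; compound added at one concentration; 48 h incubation; percent growth measured; values under 10 scored active.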 Active and inactive are the calls of the source.

The compounds below were run on MDA-MB-468 breast (assay: NCI-60 one-dose screen, 48 h (100 = growth as untreated, 0 = no growth, -100 = all killed)). Conditions: 10 µM unless noted.

SMILES | growth
CN(C)c1ccc2cc(-c3ccc(Cl)c(Cl)c3)c(N)nc2c1 | 18.9% (inactive)
CC(=C(c1ccc(OCCN2CCCC2)cc1)c1ccc(OCCN2CCCC2)cc1)c1ccc(Cl)cc1 | -85.3% (active)
CC(C)Cc1ccc([C@H](C)C(=O)O)cc1 | 113% (inactive)
CCOC(=O)Nc1cccc(-n2cnc3cc(-c4ccc(O)cc4)ccc32)c1 | 20.4% (inactive)
Cc1ccc(/C=C/C(=O)c2cccc(OCCCOc3cccc(C(=O)/C=C/c4ccc(C)cc4)c3)c2)cc1 | 89.9% (inactive)
COc1ccc(-c2nsc3c2NC(=O)CC3c2ccc(F)cc2)cc1 (stereo unspecified) | 1.54% (active)
COC(=O)c1c2c(c(C)[n+]([O-])c1C)C(=O)C(NCc1ccccc1)=CC2=O | -31.8% (active)
COc1cccc(N2CCN(c3ncnc4c3[nH]c3ccc(F)cc34)C[C@H]2C)c1 | 27.5% (inactive)
CCCCCOC(=O)c1ccccc1O | 107% (inactive)
O=C(O)Cc1ccc2c(c1)Cc1cccnc1O2 | 97.1% (inactive)
CCOC(=O)c1noc2c1CCc1cn(Cc3cc(OC)cc(OC)c3)cc1-2 | 108% (inactive)
O=C1/C(=C/c2ccc(Cl)cc2)COc2ccc(O)cc21 | 85.1% (inactive)
CN1CCN(c2nc(NCCNc3ccnc4cc(Cl)ccc34)c3ccccc3n2)CC1 | -51.6% (active)
OCC1OC(n2ccc3c(NO)ncnc32)C(O)C1O (stereo unspecified) | -88.8% (active)
COc1ccc(CCN2CCCn3c2nc2ccccc2c3=O)cc1 | -14% (active)
Cc1cc2nc3c4cc([N+](=O)[O-])cc([N+](=O)[O-])c4n(CCN(C)C)c3nc2cc1C | 104% (inactive)
CCOC(=O)C1=C(C)NC(=S)NC1c1ccccc1 (stereo unspecified) | 98.3% (inactive)
COc1cc(/C=N/Nc2nc3c([nH]2)c(=O)n(C)c(=O)n3C)ccc1O | 103% (inactive) and 122% (inactive)
S=c1[nH]c(=S)c2c(-c3ccccc3)c(-c3ccccc3)oc2[nH]1 | 96.7% (inactive)
Cn1nnnc1-c1ccc(N)cc1 | 117% (inactive)
COc1c(B(O)O)cccc1-c1nc2ccc3[nH]ncc3c2c2c1CCC2 | 60% (inactive)
COc1cc(C2CC(C3C(=O)N(C)C(=O)N(C)C3=O)=NN2C=O)cc(OC)c1OC (stereo unspecified) | 103% (inactive)
CCCCCCCCCCCCCCCCNCCC[C@@H](C)[C@H]1CC[C@H]2[C@@H]3[C@H](OCCCN)C[C@@H]4C[C@H](OCCCN)CC[C@]4(C)[C@H]3C[C@H](OCCCN)[C@]12C | -55.2% (active)
O=C(Nc1ccc2ncnc(Nc3ccc(Oc4cccc(F)c4)c(Cl)c3)c2c1)c1ccc(CNCCO)cc1 | -46% (active)
COc1ccc(C(=O)/C=C/c2sc(Cl)nc2Cl)cc1 | -13.8% (active)
CCCCCCCCCCCCCCCC(=O)OC[C@@]1(O)C[C@@]23CC[C@@H]4C(C)(C)[C@H](O)CC[C@@]4(C)[C@@H]2CC[C@H]1C3 | 112% (inactive)
